In PubChem BioAssay:
Activity calls are given as the source filed them.

Columns and labels:
Albumin (Bos taurus) = Albumin (Bos taurus) (UniProt P02769); assay: bovine serum albumin binders on microarray, profiling panel, artefact control for SMM control protein annotation, biochemical, small-molecule microarray, Alexa647 label, 635/667 nm fluorescence (AID 1118); conditions: BSA-A647 binding, fluorescence 635 nm, higher = more signal;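 note: score merges 667 nm emission intensity and signal-to-noise per printed compound spot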
[1] = small-molecule microarray binders of probe aXIP, primary screen, biochemical, NeuroSMM set, 635/667 nm fluorescence (AID 1119); conditions: higher = more signal, called active from +8 up or from −8 down;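 note: probe is the protein aXip251-270 applied at 1 µg/mL to compound-printed slides; binding of probe to printed compounds measured as 667 nm fluorescence plus signal to noise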
[2] = small-molecule binders of probe aNOTCH3, primary screen, biochemical, small-molecule microarray, 635/667 nm fluorescence (AID 1120); conditions: higher = more signal;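 note: probe is a biotin-tagged antibody raised against NOTCH3 rather than NOTCH3 protein; score merges spot fluorescence near 667 nm with spot signal to noise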
[3] = small-molecule binders of probe aNOTCH2, primary screen, biochemical, small-molecule microarray, 635/667 nm fluorescence (AID 1121); conditions: higher = more signal;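 note: score merges feature fluorescence read at 667 nm with its signal to noise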
[4] = molecular target: Carbonic anhydrase 2 (Homo sapiens) (UniProt P00918); assay: CAII small-molecule binders, profiling panel, biochemical, small-molecule microarray, Alexa647-labelled CAII (AID 1122); conditions: CAII-A647 binding fluorescence, higher = more signal
[5] = COS7 lysate on small-molecule microarray, probe aHis, 635 nm (AID 1123); conditions: COS7 cell lysate, fluorescence, higher = more signal;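 note: z-score combines 667nm fluorescence intensity with signal-to-noise per printed compound spot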
[6] = compound binding in COS7 lysate, probe aLAP1, primary screen, cell lysate, small-molecule microarray (AID 1124); conditions: probe aLAP1, fluorescence, higher = more signal;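 note: lysate comes from COS7 cells expressing LAP1 and is applied at 0.3 µg/mL; score merges spot fluorescence near 667 nm with signal-to-noise over triplicate slides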
Sam68 (KHDRBS1) = assay: Sam68 small-molecule binders, primary screen, biochemical, small-molecule microarray, 635 nm fluorescence (AID 1125); conditions: small-molecule microarray binding, higher = more signal;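 note: score merges 667 nm channel intensity with signal to noise over triplicate slides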
[7] = test system: Chordin-like protein 2 (CHRDL2); assay: CHRDL2 small-molecule binders, primary screen, biochemical, small-molecule microarray, 635 nm fluorescence (AID 1126); conditions: small-molecule microarray binding, fluorescence 635 nm; higher = more signal;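 note: printed compound slides probed with Chrdl2 protein at 4 µg/mL for 1 h at 4 C; score merges 667 nm emission intensity with signal to noise over three replicate slides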
[8] = molecular target: Concanavalin-A (Canavalia ensiformis) (UniProt P02866); assay: ConA small-molecule binders, primary screen, artefact control for SMM control protein annotation, biochemical, small-molecule microarray, Alexa647 label, 635 nm (AID 1127); conditions: ConA-A647 binding fluorescence, higher = more signal;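 note: z combines 667 nm emission intensity with signal-to-noise across three replicate slides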
Chain of Concanavalin-A (Canavalia ensiformis) (P02866 whole entry, looked up): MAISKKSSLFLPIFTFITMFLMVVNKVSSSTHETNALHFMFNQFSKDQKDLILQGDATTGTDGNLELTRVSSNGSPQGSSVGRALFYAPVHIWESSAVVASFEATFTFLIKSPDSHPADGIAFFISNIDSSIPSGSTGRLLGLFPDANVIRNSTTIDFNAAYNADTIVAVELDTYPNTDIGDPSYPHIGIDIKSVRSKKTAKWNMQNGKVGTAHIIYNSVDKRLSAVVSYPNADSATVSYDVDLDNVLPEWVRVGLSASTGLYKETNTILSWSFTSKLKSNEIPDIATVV

Chain of Albumin (Bos taurus) (P02769 whole entry, looked up): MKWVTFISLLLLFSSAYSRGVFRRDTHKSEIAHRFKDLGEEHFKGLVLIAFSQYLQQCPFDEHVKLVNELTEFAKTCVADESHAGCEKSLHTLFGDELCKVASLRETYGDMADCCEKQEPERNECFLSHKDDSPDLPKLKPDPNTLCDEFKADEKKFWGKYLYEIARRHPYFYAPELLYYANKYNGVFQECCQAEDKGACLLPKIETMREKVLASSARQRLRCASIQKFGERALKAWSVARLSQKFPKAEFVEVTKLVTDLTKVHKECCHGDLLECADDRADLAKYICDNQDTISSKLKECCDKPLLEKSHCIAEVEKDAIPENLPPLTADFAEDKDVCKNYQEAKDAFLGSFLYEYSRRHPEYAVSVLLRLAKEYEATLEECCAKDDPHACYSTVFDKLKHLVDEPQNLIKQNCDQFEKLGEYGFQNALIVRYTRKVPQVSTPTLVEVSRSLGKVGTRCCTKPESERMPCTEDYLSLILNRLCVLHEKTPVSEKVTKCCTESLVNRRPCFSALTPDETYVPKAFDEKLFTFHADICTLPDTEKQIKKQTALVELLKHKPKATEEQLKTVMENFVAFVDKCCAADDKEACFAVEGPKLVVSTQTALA

| SMILES | composite z-score (Albumin (Bos taurus)) | composite Z-score [1] | composite z-score [2] | composite z-score [3] | composite z-score [4] | composite z-score [5] | composite z-score [6] | composite z-score (Sam68 (KHDRBS1)) | composite z-score [7] | composite z-score [8] |
| --- | --- | --- | --- | --- | --- | --- | --- | --- | --- | --- |
| COCCOC(=O)N1C(=O)[C@@]2(c3ccccc31)[C@H](c1ccccc1OCCO)N1[C@H](c3ccccc3)[C@H](c3ccccc3)OC(=O)[C@H]1[C@@H]2C(=O)N1CCCCCCC1 | -0.0233 | 7.47 (inactive) | 2.15 | 1.16 | 0.935 | 4.27 | 1.96 | 1.29 | 1.47 | 0.883 |
| CCCCCCCCCCC(O)C1C=CC2C(=O)N(C)C(=O)C2N1Nc1cc(OC)c(OC)c(OC)c1 (stereo not given) | 0.869 | 0.776 (inactive) | -0.125 | -0.0521 | 0.0172 | 1.44 | 0.148 | -0.383 | -1.3 | 0.245 |
| COc1cc(NN2C(C(O)c3ccc(I)cc3)C=CC3C(=O)N(c4ccccc4)C(=O)C32)cc(OC)c1OC (stereo not given) | 0.499 | 1.59 (inactive) | 0.185 | -0.0501 | 0.758 | 3.02 | 0.0865 | 1.32 | -0.357 | 1.01 |
| CCOC(=O)C1=CCN(S(=O)(=O)c2ccc(C)cc2)C1c1ccccc1 (stereo not given) | 1.02 | 0.728 (inactive) | 0.0836 | -0.0607 | 0.685 | 1.69 | 0.709 | 1.08 | 0.132 | 1.14 |
| O=C(N1CCOCC1)[C@@]1(CCS(=O)(=O)c2ccccc2)N=C(c2ccc(OCCCO)cc2)O[C@H]1c1ccccc1 | 1.06 | 0.55 (inactive) | 0.211 | 0.0228 | 0.853 | 3.1 | -0.152 | 1.31 | -0.56 | 1.2 |
| COc1cc(NN2C(C(O)c3cc(OC)c(OC)c(OC)c3)C=CC3C(=O)N(c4ccccc4)C(=O)C32)cc(OC)c1OC (stereo not given) | 1.06 | 0.573 (inactive) | 0.612 | 0.044 | 0.722 | 2.19 | 0.289 | 1.32 | 0.476 | 1.2 |
| CCC(CC)C(O)C1C=CC2C(=O)N(c3ccccc3)C(=O)C2N1Nc1ccc([N+](=O)[O-])cc1 (stereo not given) | 1.01 | 1.13 (inactive) | 0.443 | 0.125 | 0.573 | 1.72 | 1.35 | 1.3 | -0.0998 | 1.05 |
| C=C(C)[C@@H]1CC=C(C(O)C2C=CC3C(=O)N(c4ccccc4)C(=O)C3N2Nc2ccc(C#N)cc2)CC1 (stereo not given in full) | 0.971 | 0.0421 (inactive) | 0.217 | 0.0963 | 0.643 | 2.46 | 0.429 | 1.31 | 0.355 | 1.16 |
| COc1ccc([Si](C)(C)[C@H]2[C@H](CCO)O[C@@]3(C(=O)N(Cc4ccccc4)c4ccc(N5CCOC5=O)cc43)[C@@H]2C)cc1 | 0.711 | -0.326 (inactive) | 0.0311 | -0.149 | 0.299 | 0.644 | -0.174 | 0.832 | 0.524 | 1.15 |
| O=C1C2C=CC(C(O)c3ccco3)N(Nc3ccccc3)C2C(=O)N1c1ccccc1 (stereo not given) | 0.507 | 0.0089 (inactive) | -0.153 | -0.141 | 0.757 | 0.467 | -0.102 | -0.161 | -0.727 | -0.222 |
| C=C(COC)/C(=C/C[C@@H](OC(=O)c1ccncc1)c1ccccc1OCCO)c1cc(C(=O)OC)ccc1OC | 0.247 | -0.476 (inactive) | -0.171 | -0.132 | 0.803 | 0.107 | 0.748 | -0.227 | -1.12 | -0.71 |
